Experimental data taken from PubChem BioAssay (NCI).
About 79,000 compounds went through this panel and 15% of them were active in at least one assay; those are over-represented in the sample as a whole. Activity calls are given as the source filed them. Rule as the data show it: active = growth inhibition above about 70%; inactive = the rest.

assay: NCI Yeast Anticancer Drug Screen. Data for the cln2 rad14 strain (AID 165);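 also: 0% = growth equal to vehicle treated cultures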; conditions: S. cerevisiae cln2 rad14 strain, at 50.0 µM (retest, dose inferred, filed as 5.0), stronger effect = higher value
How it was run: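 Relative to vehicle controls, growth inhibition of compound-treated cln2 rad14 yeast was recorded.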

SMILES	growth inhibition
Nc1nc2c(ccc3ccccc32)s1	33% (inactive)
O=C(O)CCCCC1CCCCC1.[Cu+2]	30% (inactive)
O=Cc1ccc(O)c2ccccc12	23% (inactive)
CC(=Nc1ccc(N(C)C)cc1)c1ccccc1	53% (inactive)
C/C(Cl)=N\OC(=O)Nc1ccc(C)cc1	86% (active)
COC(=O)C1CCC(c2ccccc2)CC1C(=O)OC (stereo not given)	12% (inactive)
CCCCNC(=S)NC1C2CC3CC(C2)CC1C3 (stereo not given)	39% (inactive)
CCN(CC)CCOC(=O)CCN1CC2CCC(CC2)C1	3% (inactive)
CCOc1ccc(-c2nc3ccc(-c4nc5ccc(N6CCN(C)CC6)cc5[nH]4)cc3[nH]2)cc1	52% (inactive)
NC(CCC(=O)NC(CS(=O)(=O)O)C(=O)O)C(=O)O (stereo not given)	4% (inactive)
CSc1cc(C(=O)O)nc(N)n1	-1% (inactive)
CCN(CC)CCCNc1c(O)cc(C)c2sc3ccccc3c(=O)c12	96% (active)
C=C1C(=O)OC2C1CC1OC2C(C)CCC/C(C)=C\CCC1(C)O (stereo not given)	-8% (inactive)
O=C1C=CC2=Nc3ccccc3CCC2=C1	86% (active)
CC(C)CC(CC(C)C)OP(=O)(O)OC(CC(C)C)CC(C)C	78% (active)
O=C(O)c1ccccc1Cc1ccc2c(c1)Cc1ccccc1-2	88% (active)
Nc1c(F)cccc1F	-6% (inactive)
COc1cc(OC)c(SSCCCCS(=O)O)c(OC)c1	25% (inactive)
S=C1Nc2cnc3ccccc3c2SC1c1ccccc1 (stereo not given)	98% (active)
CC(C)CCCC(C)[C@H]1CCC(C2C[C@@H](O)[C@@H]3CC(O)[C@@H](O)C[C@]3(CO)C2=O)[C@]1(C)CCO (stereo not given in full)	98% (active)

SMILES	growth inhibition
CN(C)CC(CN(C)C)C(=O)c1ccc(Oc2ccc(Cl)c(Cl)c2)cc1	95% (active)
CN1c2ccccc2C(C)(C)C12C=Cc1cc(O)ccc1O2 (stereo not given)	23% (inactive)
CC(C)Cc1ncc(CC(C)C)n(O)c1=O	97% (active)
Nc1ccc(SSc2ccc(N)cc2)cc1	72% (active)
N#CCC1CC(=O)c2[nH]c3ccccc3c2C1 (stereo not given)	-74% (inactive)
O=C1c2ccccc2C(=O)c2sccc21	32% (inactive)
CC/C(=C(\CC)c1ccc(O)c(CN(C)C)c1)c1ccc(OC)cc1	98% (active)
O=S(=O)(O)N=Nc1ccc(O)cc1	98% (active)
O=C1CCSC(=S)N1c1ccc(N=Nc2ccccc2)cc1	13% (inactive)
CC(C)C(=O)NNc1ccccc1	67% (inactive)
O=C(CBr)c1ccc2cc(Br)c3ccccc3c2c1	92% (active)
O=C1c2cc3c(cc2CC1Br)CCC3 (stereo not given)	99% (active)
O=C1NC(=O)N(c2ccc(Cl)c(Cl)c2)C1=O	5% (inactive)
C[n+]1c(-c2cccc(OCCOCCOc3cccc(-c4c5cc(N)ccc5c5ccc(N)cc5[n+]4C)c3)c2)c2cc(N)ccc2c2ccc(N)cc21	59% (inactive)
N#CC(C#N)C(C#N)c1ccc(Cl)c(Cl)c1 (stereo not given)	99% (active)
CCCCCCCCCCCCOC(=O)C[n+]1cccc(C(=O)Nc2ccc(Cl)cc2)c1	99% (active)
CCC(=O)c1ccc2ccc3ccccc3c2c1	45% (inactive)
Cc1ccc(S(=O)(=O)NC(=O)CC2CCCCC2)cc1	91% (active)
c1ccc(N/N=C(/CC/C(=N\Nc2ccccc2)c2ccccc2)c2ccccc2)cc1	81% (active)
Cc1c(N)cc(I)cc1[N+](=O)[O-]	-11% (inactive)

same assay, conditions: S. cerevisiae cln2 rad14 strain, at 50.0 µM, stronger effect = higher value

SMILES	growth inhibition
Nc1nc2c(ccc3ccccc32)s1	61.2% (inactive)
O=C(O)CCCCC1CCCCC1.[Cu+2]	0.9% (inactive)
O=Cc1ccc(O)c2ccccc12	32.8% (inactive)
CC(=Nc1ccc(N(C)C)cc1)c1ccccc1	45.4% (inactive)
C/C(Cl)=N\OC(=O)Nc1ccc(C)cc1	53.6% (inactive)
COC(=O)C1CCC(c2ccccc2)CC1C(=O)OC (stereo not given)	24% (inactive)
CCCCNC(=S)NC1C2CC3CC(C2)CC1C3 (stereo not given)	92.2% (active)
CCN(CC)CCOC(=O)CCN1CC2CCC(CC2)C1	9.4% (inactive)
CCOc1ccc(-c2nc3ccc(-c4nc5ccc(N6CCN(C)CC6)cc5[nH]4)cc3[nH]2)cc1	91.5% (active)
NC(CCC(=O)NC(CS(=O)(=O)O)C(=O)O)C(=O)O (stereo not given)	93.5% (active)
CSc1cc(C(=O)O)nc(N)n1	28.1% (inactive)
CCN(CC)CCCNc1c(O)cc(C)c2sc3ccccc3c(=O)c12	98.3% (active)
C=C1C(=O)OC2C1CC1OC2C(C)CCC/C(C)=C\CCC1(C)O (stereo not given)	91.8% (active)
O=C1C=CC2=Nc3ccccc3CCC2=C1	88.9% (active)
CC(C)CC(CC(C)C)OP(=O)(O)OC(CC(C)C)CC(C)C	85% (active)
O=C(O)c1ccccc1Cc1ccc2c(c1)Cc1ccccc1-2	71.2% (active)
Nc1c(F)cccc1F	20.4% (inactive)
COc1cc(OC)c(SSCCCCS(=O)O)c(OC)c1	44.7% (inactive)
S=C1Nc2cnc3ccccc3c2SC1c1ccccc1 (stereo not given)	90.3% (active)
CC(C)CCCC(C)[C@H]1CCC(C2C[C@@H](O)[C@@H]3CC(O)[C@@H](O)C[C@]3(CO)C2=O)[C@]1(C)CCO (stereo not given in full)	90.2% (active)

SMILES	growth inhibition
CN(C)CC(CN(C)C)C(=O)c1ccc(Oc2ccc(Cl)c(Cl)c2)cc1	93.5% (active)
CN1c2ccccc2C(C)(C)C12C=Cc1cc(O)ccc1O2 (stereo not given)	35.6% (inactive)
CC(C)Cc1ncc(CC(C)C)n(O)c1=O	81.3% (active)
Nc1ccc(SSc2ccc(N)cc2)cc1	94.1% (active)
N#CCC1CC(=O)c2[nH]c3ccccc3c2C1 (stereo not given)	28% (inactive)
O=C1c2ccccc2C(=O)c2sccc21	56.3% (inactive)
CC/C(=C(\CC)c1ccc(O)c(CN(C)C)c1)c1ccc(OC)cc1	97.8% (active)
O=S(=O)(O)N=Nc1ccc(O)cc1	91% (active)
O=C1CCSC(=S)N1c1ccc(N=Nc2ccccc2)cc1	84% (active)
CC(C)C(=O)NNc1ccccc1	93.2% (active)
O=C(CBr)c1ccc2cc(Br)c3ccccc3c2c1	46.1% (inactive)
O=C1c2cc3c(cc2CC1Br)CCC3 (stereo not given)	90.2% (active)
O=C1NC(=O)N(c2ccc(Cl)c(Cl)c2)C1=O	24.8% (inactive)
C[n+]1c(-c2cccc(OCCOCCOc3cccc(-c4c5cc(N)ccc5c5ccc(N)cc5[n+]4C)c3)c2)c2cc(N)ccc2c2ccc(N)cc21	62.9% (inactive)
N#CC(C#N)C(C#N)c1ccc(Cl)c(Cl)c1 (stereo not given)	99.4% (active)
CCCCCCCCCCCCOC(=O)C[n+]1cccc(C(=O)Nc2ccc(Cl)cc2)c1	100% (active)
CCC(=O)c1ccc2ccc3ccccc3c2c1	-7.25% (inactive)
Cc1ccc(S(=O)(=O)NC(=O)CC2CCCCC2)cc1	76.7% (active)
c1ccc(N/N=C(/CC/C(=N\Nc2ccccc2)c2ccccc2)c2ccccc2)cc1	47.8% (inactive)
Cc1c(N)cc(I)cc1[N+](=O)[O-]	-32.7% (inactive)
